Experimental findings from the antibiotic and cytotoxicity screens of Wong et al. (2023) are described below.

Out of some 39,000 compounds screened, about 3,300 (8.5%) were called active. Many of the other results were omitted from the sample, so actives are more common in it than they were.

For this test, the system named is HepG2. Put plainly: cytotoxicity call (relative viability < 0.9). The following applies: 10 µM.
Take `COc1ccc(-c2cn3cc(C(=O)NCC(N)=O)nc3c(=O)n2CC2CC2)c(F)c1`: the cytotoxicity call is “inactive”.

In the case of `COc1cccc(c1)CN1CC[C@]2(CC1)CN([C@H](CO)c1c2c2ccc(cc2n1C)OC)C(=O)Nc1ccc(cc1)F`, the cytotoxicity call was “inactive”.

Regarding `COc1ccc(CNC(=O)C[C@@H]2C[C@@H]3c4cc(NC(=O)NC5CCCC5)ccc4O[C@@H]3[C@@H](CO)O2)cc1`, the cytotoxicity call is “inactive”.

For the compound `C[C@H](CO)N1C[C@H](C)[C@H](CN(C)S(=O)(=O)c2ccc(C#N)cc2)Oc2ncc(C#Cc3ccc(F)cc3)cc2C1=O`, the cytotoxicity call is “inactive”.

For `C[C@@H]1CN([C@H](C)CO)C(=O)c2cccc(NC(=O)Nc3ccc(F)cc3)c2O[C@H]1CN(C)Cc1ccc(Cl)c(Cl)c1`, the cytotoxicity call was “inactive”.

For `OC[C@@H](O)CN1CCN(c2ccccc2)CC1`, the cytotoxicity call was “inactive”.

Turning to `C[C@@H]1CN([C@@H](C)CO)C(=O)Cc2cc(NC(=O)Nc3cccc4ccccc34)ccc2O[C@H]1CN(C)S(=O)(=O)c1ccc(Cl)cc1`, the cytotoxicity call was “inactive”.

Consider `CC(C)NC(=O)N(C)C[C@H]1Oc2c(NC(=O)NC3CCCCC3)cccc2C(=O)N([C@@H](C)CO)C[C@H]1C`, for which the cytotoxicity call was “inactive”.

With `C[C@H]1CN([C@@H](C)CO)C(=O)Cc2cc(NS(=O)(=O)c3ccccc3)ccc2O[C@H]1CN(C)Cc1ccc(-c2ccccc2)cc1`, the cytotoxicity call is “active”.

Turning to `Cc1noc(C)c1NC(=O)Nc1ccc2c(c1)C(=O)N([C@@H](C)CO)C[C@@H](C)[C@H](CN(C)S(=O)(=O)c1cccs1)OCCCC[C@@H](C)O2`, the cytotoxicity call is “inactive”.

On to `O=c1[nH]c(=O)n([C@@H]2C[C@@H](O)[C@@H](CO)O2)cc1F`, for which the cytotoxicity call is “inactive”.

With `C[C@@H]1CN([C@@H](C)CO)C(=O)c2cc(NC(=O)Cc3cn(C)c4ccccc34)ccc2O[C@@H]1CN(C)CC1CCCCC1`, the cytotoxicity call was “inactive”.

As for `C[C@@H]1O[C@@H](O[C@H]2[C@H](O[C@H]3[C@H](O)[C@@H](O[C@@H]4O[C@H](CO)[C@@H](O)[C@H](O)[C@H]4O)[C@H](O[C@H]4CC[C@]5(C)[C@H]6CC[C@]78OC[C@@]9(CCC(C)(C)C[C@@H]97)[C@H](O)C[C@@]8(C)[C@]6(C)CC[C@H]5C4(C)C)O[C@@H]3C(=O)O)O[C@H](CO)[C@H](O)[C@@H]2O)[C@H](O)[C@H](O)[C@H]1O`, the cytotoxicity call is “active”.

With `C[C@H]1[C@H]([Si](C)(C)F)[C@@H](CCO)O[C@]12C(=O)N(Cc1ccccc1)c1ccc(N3C(=O)c4ccccc4Oc4ccccc43)cc12`, the cytotoxicity call was “inactive”.

Consider `C[C@@H]1CN([C@@H](C)CO)C(=O)Cc2cc(NC(=O)C3CC3)ccc2O[C@H]1CN(C)C(=O)Nc1ccc2c(c1)OCO2`, for which the cytotoxicity call was “inactive”.

Turning to `C[C@@H]1CN([C@@H](C)CO)C(=O)Cc2cc(NC(=O)c3ccncc3)ccc2O[C@H]1CN(C)Cc1ccc(Oc2ccccc2)cc1`, the cytotoxicity call was “active”.

`COCCOC(=O)N1C(=O)[C@@]2(c3cc(C#CC4(O)CCCCCC4)ccc31)[C@H](c1ccccc1OCCO)N1[C@H](c3ccccc3)[C@H](c3ccccc3)OC(=O)[C@H]1[C@@H]2C(=O)N1CCc2cc(OC)c(OC)cc2C1`: the cytotoxicity call was “inactive”.

On to `NCC[C@@H]1CC[C@H](NC(=O)C2CC2)[C@@H](CO)O1`, for which the cytotoxicity call was “inactive”.

`C[C@@H]1CCCCO[C@H](CN(C)S(=O)(=O)c2ccccc2)[C@H](C)CN([C@H](C)CO)C(=O)c2cc(NS(=O)(=O)c3cn(C)cn3)ccc2O1`: the cytotoxicity call is “inactive”.

In the case of `C[C@@H]1CCCCO[C@@H](CN(C)C(=O)NC2CCCCC2)[C@@H](C)CN([C@H](C)CO)C(=O)c2cc(NC(=O)Cc3ccccc3)ccc2O1`, the cytotoxicity call was “inactive”.

Turning to `COc1ccccc1OC[C@@H](O)COC(N)=O`, the cytotoxicity call is “inactive”.

For the compound `COc1ccc(CN(CCN(C)C)c2ncccn2)cc1.Cl`, the cytotoxicity call is “inactive”.

Regarding `COc1ccccc1C#Cc1cnc2c(c1)C(=O)N([C@@H](C)CO)C[C@@H](C)[C@H](CN(C)S(=O)(=O)c1cn(C)cn1)O2`, the cytotoxicity call was “active”.

Turning to `CC(=O)N1[C@@H]2Cn3c(ccc(-c4ccccc4)c3=O)[C@H]1[C@@H](C(=O)NCCCN1CCOCC1)[C@@H]2CO`, the cytotoxicity call is “inactive”.

Consider `CO[C@H]1CN(C)C(=O)c2cc(NS(C)(=O)=O)ccc2OC[C@H](C)N(C(=O)C2CCCCC2)C[C@H]1C`, for which the cytotoxicity call was “inactive”.

With `C[C@@H]1CN([C@H](C)CO)C(=O)c2cc(NC(=O)CCN3CCOCC3)ccc2O[C@@H]1CN(C)C(=O)Nc1ccc(F)cc1`, the cytotoxicity call was “inactive”.

As for `C[C@@H]1CN([C@H](C)CO)C(=O)Cc2cc(NS(=O)(=O)c3ccc(Cl)cc3)ccc2O[C@@H]1CN(C)Cc1ccc(-c2ccccc2)cc1`, the cytotoxicity call was “active”.

Take `C[C@H](CO)N1C[C@H](C)[C@@H](CN(C)C(=O)Nc2ccc3c(c2)OCO3)Oc2ncc(-c3cccnc3)cc2C1=O`: the cytotoxicity call is “inactive”.

In the case of `C[C@H](CO)N1C[C@H](C)[C@H](CN(C)Cc2ccc(Cl)c(Cl)c2)Oc2c(NC(=O)Nc3ccc(C(F)(F)F)cc3)cccc2C1=O`, the cytotoxicity call is “inactive”.

For `Cc1ccc(S(=O)(=O)N(C)C[C@@H]2Oc3cc(C#Cc4ccccc4)ccc3S(=O)(=O)N([C@@H](C)CO)C[C@@H]2C)cc1`, the cytotoxicity call was “inactive”.

Take `C[C@@H]1CCCCO[C@@H](CN(C)C(=O)NC2CCCCC2)[C@@H](C)CN([C@H](C)CO)C(=O)c2cc(NS(=O)(=O)c3ccc(F)cc3)ccc2O1`: the cytotoxicity call was “inactive”.

For the compound `Cc1noc(C)c1NC(=O)Nc1ccc2c(c1)CC(=O)N([C@@H](C)CO)C[C@@H](C)[C@H](CN(C)Cc1ccc(C(F)(F)F)cc1)O2`, the cytotoxicity call was “inactive”.

`COc1ccc(S(=O)(=O)N(C)C[C@@H]2OCCCC[C@H](C)Oc3ccc(NC(=O)NC4CCCCC4)cc3C(=O)N([C@@H](C)CO)C[C@H]2C)cc1`: the cytotoxicity call was “inactive”.

Consider `C[C@H]1CN([C@@H](C)CO)S(=O)(=O)c2ccc(C#Cc3ccncc3)cc2O[C@@H]1CN(C)C(=O)C1CCCCC1`, for which the cytotoxicity call is “active”.

`C[C@@H]1CN([C@@H](C)CO)C(=O)c2cc(NS(C)(=O)=O)ccc2O[C@@H](C)CCCCO[C@@H]1CN(C)C(=O)CCCN(C)C`: the cytotoxicity call is “inactive”.

On to `C=CCCN(CC#C[C@H]1Oc2ccccc2S(=O)(=O)N2CCC[C@@H]12)S(=O)(=O)c1ccc(C)cc1`, for which the cytotoxicity call is “active”.

Regarding `NCCCC[C@@H](N)C(=O)N[C@@H](Cc1ccc(O)cc1)C(=O)N[C@@H](CCCCN)C(=O)O`, the cytotoxicity call was “inactive”.

As to `COc1cccc(S(=O)(=O)N(C)C[C@@H]2Oc3ncc(-c4ccc(F)cc4)cc3C(=O)N([C@H](C)CO)C[C@@H]2C)c1`, the cytotoxicity call was “inactive”.

As for `COc1ccc(-n2nc(CCC(=O)N(C)O)cc2-c2ccc(Cl)cc2)cc1`, the cytotoxicity call is “active”.

Consider `C[C@@H]1CN([C@H](C)CO)C(=O)c2cccc(NC(=O)Nc3ccc(F)cc3)c2O[C@H]1CN(C)Cc1ccc(C(F)(F)F)cc1`, for which the cytotoxicity call is “inactive”.

For `C[C@H](CO)N1C[C@H](C)[C@H](CN(C)Cc2ccc(C(=O)Nc3ccccc3N)cc2)Oc2c(NC(=O)NC3CCCCC3)cccc2C1=O`, the cytotoxicity call is “active”.

Regarding `Cc1noc(C)c1S(=O)(=O)Nc1ccc2c(c1)CC(=O)N([C@@H](C)CO)C[C@@H](C)[C@H](CN(C)Cc1ccc3c(c1)OCO3)O2`, the cytotoxicity call is “inactive”.

`C[C@H](CO)N1C[C@H](C)[C@H](CN(C)Cc2ccc(C(F)(F)F)cc2)Oc2ccc(NC(=O)CCCCCC(=O)Nc3ccccc3N)cc2CC1=O`: the cytotoxicity call was “active”.

On to `Cc1noc(C)c1S(=O)(=O)Nc1ccc2c(c1)C(=O)N([C@@H](C)CO)C[C@H](C)[C@H](CN(C)Cc1ccc(C(F)(F)F)cc1)OCCCC[C@@H](C)O2`, for which the cytotoxicity call was “active”.

On to `O=C(CCCCCNC(=O)OCc1ccc(CO[C@H]2C[C@@H](c3ccccc3)C=C(C(=O)N3CCN(Cc4ccccc4)CC3)O2)cc1)NO`, for which the cytotoxicity call was “inactive”.

For the compound `C[C@H]1CN([C@@H](C)CO)S(=O)(=O)c2ccc(C3=CCCCC3)cc2O[C@@H]1CN(C)C(=O)C1CCOCC1`, the cytotoxicity call was “inactive”.

Consider `COc1ccc(NC(=O)Nc2ccc3c(c2)C(=O)N([C@H](C)CO)C[C@H](C)[C@H](CN(C)C(=O)Nc2cccc4ccccc24)O3)cc1`, for which the cytotoxicity call is “inactive”.

With `C[C@H](CO)N1C[C@H](C)[C@@H](CN(C)S(=O)(=O)c2cccs2)Oc2ccc(NC(=O)CCCN(C)C)cc2C1=O`, the cytotoxicity call was “inactive”.

On to `COCC#Cc1cnc2c(c1)C(=O)N([C@@H](C)CO)C[C@@H](C)[C@H](CN(C)C(=O)c1ccc3c(c1)OCO3)O2`, for which the cytotoxicity call was “inactive”.

On to `C[C@@H]1CN([C@@H](C)CO)C(=O)c2cccc(NS(=O)(=O)c3cccs3)c2O[C@H]1CN(C)S(=O)(=O)c1ccccc1`, for which the cytotoxicity call was “inactive”.

`C[C@H]1CCCCO[C@@H](CN(C)Cc2ccccc2)[C@@H](C)CN([C@@H](C)CO)C(=O)c2cc(NS(=O)(=O)c3ccc(Cl)cc3)ccc2O1`: the cytotoxicity call was “active”.

Regarding `Cc1cc(C)c(S(=O)(=O)N2CCO[C@@H]2CNC(=O)C(=O)NCCCN2CCCC2=O)c(C)c1`, the cytotoxicity call was “inactive”.

Turning to `CCC(=O)N1CCC[C@@H]1C(=O)O`, the cytotoxicity call was “inactive”.

Regarding `COc1ccc2c3c([nH]c2c1)[C@H](CO)N(C[C@]13CCN(CC1)C(=O)Nc1ccc2c(c1)OCO2)C(=O)Nc1ccc(cc1)F`, the cytotoxicity call is “inactive”.

In the case of `CC(C)(O)C#Cc1cccc(-c2nc(C(=O)Nc3ccc(-c4ccccc4)cc3)cc3c2[C@@H](CCO)N(S(=O)C(C)(C)C)C3)c1` (some centres not stated), the cytotoxicity call was “active”.

Consider `Cc1ccc([C@@H](N)c2ccncc2)cc1`, for which the cytotoxicity call was “inactive”.

With `C=CCNC1=C2C[C@H](C)C[C@H](OC)[C@@H](O)[C@H](C)/C=C(\C)[C@H](OC(N)=O)[C@H](OC)/C=C/C=C(\C)C(=O)NC(=CC1=O)C2=O`, the cytotoxicity call was “active”.
